# Measurements as given in paper PMC7862700, “An all-to-all approach to the identification of sequence-specific readers for epigenetic DNA modifications on cytosine”.
# Key:
# Assay in all cases: DAPPL (digital affinity profiling via proximity ligation, sequencing); 10 mM Tris-HCl pH 7.5, 50 mM NaCl, 1 mM DTT, 4% glycerol, room temperature, 30 min; GST-TFs on glutathione beads, 16-mer random dsDNA library, 0.1% formaldehyde crosslink after washing; high values mean tight binding
# Conditions in all cases: protein: recombinant; tags: N-terminal GST; dsDNA, one strand shown
# ETV2 = target: T1, ETV2 (Homo sapiens, UniProt O00321 1-342)
# T1 sequence: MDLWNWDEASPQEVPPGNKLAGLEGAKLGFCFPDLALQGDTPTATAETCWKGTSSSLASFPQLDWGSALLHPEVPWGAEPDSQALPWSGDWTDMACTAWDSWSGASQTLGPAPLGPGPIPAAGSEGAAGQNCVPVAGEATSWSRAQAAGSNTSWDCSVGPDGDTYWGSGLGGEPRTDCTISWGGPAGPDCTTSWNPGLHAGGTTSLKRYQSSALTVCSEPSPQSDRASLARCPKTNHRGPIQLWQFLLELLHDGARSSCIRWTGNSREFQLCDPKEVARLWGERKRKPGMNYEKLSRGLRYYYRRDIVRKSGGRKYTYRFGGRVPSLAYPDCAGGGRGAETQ
# In short: (§1)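 Yeast served to express human transcription factors as GST fusions, which were then captured on glutathione beads and labelled with DNA barcodes. Pooled with a tag-only sample, they were incubated with 200 nmole of a 16-mer random double-stranded DNA library for 30 min at room temperature in Tris/NaCl/DTT/glycerol buffer, washed, crosslinked with 0.1% formaldehyde, ligated by proximity, amplified by PCR and sequenced. Dividing each hexamer's read frequency for a factor by its frequency for the tag-only sample gives the binding signal.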
# ETV1 = ETV1 (Homo sapiens, UniProt P50549 1-477)
# Sequence of ETV1 (P50549 whole entry): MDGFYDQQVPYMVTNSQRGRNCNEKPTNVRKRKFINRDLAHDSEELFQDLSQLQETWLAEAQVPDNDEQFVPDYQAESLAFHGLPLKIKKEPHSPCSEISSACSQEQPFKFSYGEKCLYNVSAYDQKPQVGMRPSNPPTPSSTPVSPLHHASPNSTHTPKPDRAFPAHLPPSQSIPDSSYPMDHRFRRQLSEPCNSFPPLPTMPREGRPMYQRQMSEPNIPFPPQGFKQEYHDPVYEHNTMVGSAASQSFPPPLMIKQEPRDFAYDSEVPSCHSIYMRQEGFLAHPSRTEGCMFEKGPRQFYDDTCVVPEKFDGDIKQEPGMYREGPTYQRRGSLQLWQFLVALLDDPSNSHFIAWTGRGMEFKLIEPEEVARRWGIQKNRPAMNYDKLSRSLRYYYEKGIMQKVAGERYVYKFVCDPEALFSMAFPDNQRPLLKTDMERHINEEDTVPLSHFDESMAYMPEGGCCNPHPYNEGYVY
# In short: as §1
# ERF = target: T2, ERF (Homo sapiens, UniProt P50548 1-548)
# T2 sequence: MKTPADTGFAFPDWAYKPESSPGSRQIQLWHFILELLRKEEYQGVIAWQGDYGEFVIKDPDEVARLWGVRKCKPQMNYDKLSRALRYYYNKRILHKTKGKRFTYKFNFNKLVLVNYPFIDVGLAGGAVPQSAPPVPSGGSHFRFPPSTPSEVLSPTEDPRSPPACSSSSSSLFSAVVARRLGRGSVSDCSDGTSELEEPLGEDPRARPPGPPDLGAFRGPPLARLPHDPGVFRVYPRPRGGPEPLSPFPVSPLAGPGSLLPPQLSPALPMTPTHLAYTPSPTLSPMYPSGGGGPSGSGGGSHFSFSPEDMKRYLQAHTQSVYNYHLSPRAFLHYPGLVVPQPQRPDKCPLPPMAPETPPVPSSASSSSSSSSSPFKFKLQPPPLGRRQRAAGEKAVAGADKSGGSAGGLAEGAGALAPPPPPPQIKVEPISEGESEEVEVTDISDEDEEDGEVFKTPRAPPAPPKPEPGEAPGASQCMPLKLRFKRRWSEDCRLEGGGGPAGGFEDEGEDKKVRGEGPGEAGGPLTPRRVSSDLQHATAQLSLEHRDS
# In short: as §1
# ETV3L = target: T3, ETV3L (Homo sapiens, UniProt Q6ZN32 1-361)
# T3 sequence: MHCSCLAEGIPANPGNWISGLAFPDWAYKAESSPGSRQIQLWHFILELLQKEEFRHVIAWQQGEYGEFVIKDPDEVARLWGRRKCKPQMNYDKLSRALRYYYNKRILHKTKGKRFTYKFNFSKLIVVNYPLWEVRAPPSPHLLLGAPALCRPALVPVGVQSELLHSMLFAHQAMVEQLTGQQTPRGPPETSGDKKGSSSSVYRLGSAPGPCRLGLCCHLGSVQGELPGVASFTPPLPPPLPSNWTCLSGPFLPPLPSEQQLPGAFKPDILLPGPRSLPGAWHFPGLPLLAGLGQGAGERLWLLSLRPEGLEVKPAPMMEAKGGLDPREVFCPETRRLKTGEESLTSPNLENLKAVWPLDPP
# In short: as §1
# ETS2 = target: T4, ETS2 (Homo sapiens, UniProt P15036 1-469)
# T4 sequence: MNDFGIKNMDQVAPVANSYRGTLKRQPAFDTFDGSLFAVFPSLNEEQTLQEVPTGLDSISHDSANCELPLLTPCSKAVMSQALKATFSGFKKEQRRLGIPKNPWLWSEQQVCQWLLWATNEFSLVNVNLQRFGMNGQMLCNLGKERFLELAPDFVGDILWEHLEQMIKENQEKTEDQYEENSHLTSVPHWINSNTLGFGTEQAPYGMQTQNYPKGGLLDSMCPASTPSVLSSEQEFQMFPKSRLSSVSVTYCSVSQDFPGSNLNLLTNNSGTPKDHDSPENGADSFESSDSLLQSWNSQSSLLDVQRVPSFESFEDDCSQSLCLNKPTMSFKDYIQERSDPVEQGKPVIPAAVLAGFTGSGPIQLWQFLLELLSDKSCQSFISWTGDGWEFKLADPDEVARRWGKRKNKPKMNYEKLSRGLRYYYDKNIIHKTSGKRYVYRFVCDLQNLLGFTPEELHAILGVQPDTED
# In short: as §1
# SPDEF = target: T5, SPDEF (Homo sapiens, UniProt O95238 1-335)
# T5 sequence: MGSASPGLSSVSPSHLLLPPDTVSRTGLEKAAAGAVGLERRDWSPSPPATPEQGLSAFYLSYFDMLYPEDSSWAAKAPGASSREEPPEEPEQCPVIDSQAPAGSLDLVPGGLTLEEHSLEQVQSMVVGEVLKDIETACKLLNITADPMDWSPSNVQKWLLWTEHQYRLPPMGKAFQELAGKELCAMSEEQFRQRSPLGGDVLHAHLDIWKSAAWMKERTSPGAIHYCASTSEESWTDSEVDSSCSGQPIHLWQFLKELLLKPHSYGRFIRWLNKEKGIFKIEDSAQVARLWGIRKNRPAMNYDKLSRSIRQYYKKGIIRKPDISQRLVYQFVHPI
# In short: as §1
# ETV7 = target: T6, ETV7 (Homo sapiens, UniProt Q9Y603 1-341)
# T6 sequence: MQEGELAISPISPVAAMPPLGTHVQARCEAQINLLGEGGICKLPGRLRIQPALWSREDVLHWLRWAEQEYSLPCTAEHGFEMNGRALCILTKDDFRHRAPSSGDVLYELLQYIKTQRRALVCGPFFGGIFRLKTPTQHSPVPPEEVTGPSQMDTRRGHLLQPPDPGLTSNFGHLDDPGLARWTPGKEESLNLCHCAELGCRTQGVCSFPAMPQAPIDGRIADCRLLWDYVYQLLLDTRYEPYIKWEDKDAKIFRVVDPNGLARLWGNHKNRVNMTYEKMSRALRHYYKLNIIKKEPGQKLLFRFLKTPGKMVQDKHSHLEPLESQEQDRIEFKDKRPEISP
# In short: as §1
# ETV3 = target: T7, ETV3 (Homo sapiens, UniProt P41162-2 1-143)
# T7 sequence: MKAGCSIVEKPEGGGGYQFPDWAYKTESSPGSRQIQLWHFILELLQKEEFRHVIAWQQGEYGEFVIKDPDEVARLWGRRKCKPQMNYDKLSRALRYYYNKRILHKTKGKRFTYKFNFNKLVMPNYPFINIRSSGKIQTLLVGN
# In short: as §1
# ETV6 = ETV6 (Homo sapiens, UniProt P41212 1-452)
# Sequence of ETV6 (P41212 whole entry): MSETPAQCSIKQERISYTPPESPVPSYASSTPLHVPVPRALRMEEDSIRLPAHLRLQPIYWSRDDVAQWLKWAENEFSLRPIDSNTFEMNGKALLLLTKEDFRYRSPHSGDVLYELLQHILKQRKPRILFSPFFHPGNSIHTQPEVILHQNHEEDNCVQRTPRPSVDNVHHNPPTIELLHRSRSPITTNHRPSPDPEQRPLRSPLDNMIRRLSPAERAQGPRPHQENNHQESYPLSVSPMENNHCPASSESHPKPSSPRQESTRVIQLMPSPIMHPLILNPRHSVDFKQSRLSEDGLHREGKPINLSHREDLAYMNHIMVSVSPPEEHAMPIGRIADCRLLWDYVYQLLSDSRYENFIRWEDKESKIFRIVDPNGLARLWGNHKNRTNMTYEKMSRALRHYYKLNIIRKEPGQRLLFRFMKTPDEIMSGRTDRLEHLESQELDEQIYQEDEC
# In short: as §1
sequence,measurement,setting,value
TTGTCA,binding signal,ETV2,"1.02 fold enrichment (6-mer frequency, TF over GST control)"
same,binding signal,ETV1,"1.15 fold enrichment (6-mer frequency, TF over GST control)"
same,binding signal,ERF,"1.3 fold enrichment (6-mer frequency, TF over GST control)"
same,binding signal,ETV3L,"1.17 fold enrichment (6-mer frequency, TF over GST control)"
same,binding signal,ETS2,"1.11 fold enrichment (6-mer frequency, TF over GST control)"
same,binding signal,SPDEF,"1.06 fold enrichment (6-mer frequency, TF over GST control)"
same,binding signal,ETV7,"1.2 fold enrichment (6-mer frequency, TF over GST control)"
same,binding signal,ETV3,"1.16 fold enrichment (6-mer frequency, TF over GST control)"
same,binding signal,ETV6,"1.07 fold enrichment (6-mer frequency, TF over GST control)"
